The panel holds about 79,000 compounds, 15% with a hit somewhere; the sample as a whole holds those more often. Values without a mark were called inactive. Activity calls are given as the source filed them. Rule as the data show it: active = growth inhibition above about 70%; inactive = the rest.
Assay: NCI Yeast Anticancer Drug Screen. Data for the mlh1 strain (AID 171);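 also: 0% = growth of vehicle-treated control cultures of the same strain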
Conditions: S. cerevisiae mlh1 strain growth inhibition, active compounds read high
Description: Growth inhibition of yeast strains with defined genetic alterations is measured as a screen for potential anti-cancer activity. Selected strains with alterations in DNA damage repair or cell cycle control were exposed to compounds and growth inhibition was measured relative to vehicle treated controls. The strain used in this assay is mlh1

Cc1cc[n+](C2=C(Nc3cccc(C(F)(F)F)c3)C(=O)c3ccccc3C2=O)cc1
growth inhibition (at 1.2 µM): 3%
growth inhibition (at 3.7 µM): -2%
growth inhibition (at 11.0 µM): 1%
growth inhibition (at 33.0 µM): 1%
growth inhibition (at 100.0 µM): 10%

O=C1c2ccccc2C(=O)C(Cl)C1Cl (stereo not given)
growth inhibition (at 1.2 µM): 1%
growth inhibition (at 3.7 µM): 4%
growth inhibition (at 11.0 µM): 93% (active)
growth inhibition (at 33.0 µM): 99% (active)
growth inhibition (at 100.0 µM): 99% (active)

CCCCCCCCCCCCCCCCP(=O)(O)OP(=O)(O)OCC1OC(n2ccc(N)nc2=O)C(O)C1O (stereo not given)
growth inhibition (at 1.2 µM): 0%
growth inhibition (at 3.7 µM): 0%
growth inhibition (at 11.0 µM): 1%
growth inhibition (at 33.0 µM): -4%
growth inhibition (at 100.0 µM): 1%

COc1cc([C@@H]2c3cc4c(cc3C[C@@H]3COC(=O)C32)OCO4)cc(OC)c1O (stereo not given in full)
growth inhibition (at 1.2 µM): 9%
growth inhibition (at 3.7 µM): 14%
growth inhibition (at 11.0 µM): 66%
growth inhibition (at 33.0 µM): 86% (active)
growth inhibition (at 100.0 µM): 93% (active)

O=C(O)C1C2c3ccccc3C(c3ccccc32)C1C(=O)O (stereo not given)
growth inhibition (at 1.2 µM): -4%
growth inhibition (at 3.7 µM): -4%
growth inhibition (at 11.0 µM): -1%
growth inhibition (at 33.0 µM): -4%
growth inhibition (at 100.0 µM): 1%

O=S(=O)(O)c1ccc(Cl)cc1.[Cd]
growth inhibition (at 1.2 µM): -1%
growth inhibition (at 3.7 µM): 7%
growth inhibition (at 11.0 µM): 17%
growth inhibition (at 33.0 µM): 50%
growth inhibition (at 100.0 µM): 82% (active)

CCNCC(=O)O[C@]1(CC)C(=O)OCc2c1cc1n(c2=O)Cc2cc3ccccc3nc2-1
growth inhibition (at 1.2 µM): 13%
growth inhibition (at 3.7 µM): 6%
growth inhibition (at 11.0 µM): -2%
growth inhibition (at 33.0 µM): -13%
growth inhibition (at 100.0 µM): -21%

Cc1ccc2nc3sc(=O)sc3nc2c1
growth inhibition (at 1.2 µM): 27%
growth inhibition (at 3.7 µM): 50%
growth inhibition (at 11.0 µM): 98% (active)
growth inhibition (at 33.0 µM): 98% (active)
growth inhibition (at 100.0 µM): 95% (active)

From PubChem BioAssay (NCI)
